Experimental data taken from PubChem BioAssay AID686979 (National Center for Advancing Translational Sciences (NCATS), 2013).
Out of some 420,000 compounds screened, about 50,000 (12%) were called active. Inconclusive results (about 26%) are left out. The sample holds actives, similar compounds and a random draw of the others, so the mix is not that of the screen. A number with no mark means an inactive call. Calls follow the shape of the dose curve; as a rule, active = well fitted inhibition curve with a large enough effect; inconclusive = small, poorly fitted or top-dose-only effect; inactive = flat fitted curve, though single readings scatter.

Experiment: qHTS for Inhibitors of human tyrosyl-DNA phosphodiesterase 1 (TDP1): qHTS in cells in presence of CPT; also: nearly all actives have a fitted effect of over 55% in size
Settings: chicken DT40 Tdp1-/-;hTDP1 cells + 20 nM CPT, ATP luminescence, 48 h; series mostly up to 46.2 µM; activity change, negative = growth inhibition: at the top concentration
Method in brief: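 Chicken DT40 Tdp1-/- cells stably complemented with human TDP1 were seeded at 400 cells/well in medium containing 20 nM camptothecin, exposed to pin-transferred compounds, and grown at 37 °C for at least 48 hr. Viability was read as ATP luminescence.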
% is scaled to controls: 0 for no effect and ±100 for the full control effect; potency is read from the fitted curve at half-maximal effect.

SMILES | activity change, negative = growth inhibition | Potency
O=C(Nc1cc(S(=O)(=O)N2CCOCC2)ccc1Cl)c1cc(=O)c2ccccc2o1 | – | 11.6 µM (active)
CCOc1ccc(S(=O)(=O)NCCCn2ccnc2)cc1NC(C)=O | 4.07% | –
COc1ccccc1/C=C/CN1CCC(CO)(Cc2ccccc2)CC1 | -38.5% | –
CCOc1cc(NC(=O)Nc2ccccc2)c(OCC)cc1NC(=O)CC | 1.31% | –
Cc1ccc2c(c1)N(CC(=O)N1CCOCC1)C(=O)CO2 | 18.3% | –
COc1ccc(-c2nnc(SC(=O)N3c4ccccc4Sc4ccccc43)o2)cc1 | – | 8.2 µM (active)
Cc1ncoc1C(=O)N1CCCC(C(=O)c2ccc3c4c(cccc24)CC3)C1 (configuration not stated) | – | 18.4 µM (active)
COc1cccc(NC(=O)C(C)Oc2ccccc2)c1 (configuration not stated) | -5.7% | –
O=C(CN1CCN(C2CCCCC2)CC1)Nc1ccccc1N1CCCCC1 | – | 29.1 µM (active)
CCC(C)C(=O)Nc1cc([N+](=O)[O-])ccc1Cl (configuration not stated) | -3.83% | –
CCOC(=O)C1=NN(c2ccc(Cl)cc2)/C(=C/C2=NCCc3cc(OC)c(OC)cc32)S1 | -21.4% | –
Cc1ccc(S(=O)(=O)N2CCCCC2)cc1NC(=O)c1cccnc1 | -16% | –
Cc1cc(NCc2cccnc2)no1 | -0.255% | –
O=C(NC1CC1)C(Cc1ccccc1)NS(=O)(=O)c1ccccc1F (configuration not stated) | – | 16.4 µM (active)
COc1ccc(OC)c(C(=O)NC2CCCc3c2cnn3-c2cc(C)cc(C)c2)c1 (configuration not stated) | – | 29.1 µM (active)
O=C(NCc1ccccn1)Nc1ccc(Cl)cc1 | -13% | –
NC(=O)CCN1CCN(S(=O)(=O)/C=C/c2ccccc2)CC1 | -1.26% | –
CC(=O)N1N=C(c2ccccc2)OC1c1cccnc1 (configuration not stated) | -0.38% | –
O=C(NC(=S)Nc1ccc(Br)cc1F)C1CCCCC1 | -24.6% | –
COc1ccc(CCNC(=O)CCNS(=O)(=O)c2cc(Br)cnc2N)cc1OC | -14.4% | –
CCN(C(=O)CN1CCN(Cc2ccccc2)CC1)c1c(N)n(Cc2ccccc2)c(=O)[nH]c1=O | – | 11.6 µM (active)
COc1cccc(NC(=O)CN(C)C(=O)CSC(=S)N2CCCC2)c1 | 2.73% | –
COc1ccc(N(CC(=O)NCC2CCCO2)C(=O)CCC(=O)Nc2nccs2)c(OC)c1 (configuration not stated) | -4.44% | –
O=C(O)C1=C(C(=O)O)C2CCC1C2 | 0.326% | –
COc1cc(OC)c(C(=O)N2CCCC2)cc1OC | 22.1% | –
O=C(COc1ccccc1F)Nc1ccc(C(=O)OCc2cc(=O)n3nc(C4CC4)sc3n2)cc1 | -6.06% | –

SMILES | activity change, negative = growth inhibition | Potency
C[C@@H]1CN([C@@H](C)CO)S(=O)(=O)c2ccc(C#Cc3cccc(F)c3)cc2O[C@H]1CN(C)S(=O)(=O)c1cn(C)cn1 | – | 18.4 µM (active)
CCOC(=O)c1c(SCC(=O)Nc2cccc(C)c2C)nc(=O)[nH]c1C | -25.5% | –
COc1ccc(Cc2nc3ccc(C(=O)NCc4ccc(OC)cc4OC)cc3o2)cc1 | – | 16.4 µM (active)
O=C(CCCOc1ccc(Cl)cc1Cl)NNC(=O)C1CCC1 | -2.64% | –
Cc1ccn(CC(=O)NC2CCCN(Cc3ccccc3F)C2)n1 (configuration not stated) | 6.73% | –
O=C1NC(O)CCN1C1CC(O)C(CO)O1 (configuration not stated) | -0.775% | –
COc1cccc2c(O)cc(=O)n(C)c12 | -20.6% | –
CCc1cccc(NC(=O)COC(=O)c2cc(=O)c3ccccc3o2)c1 | 5.89% | –
O=C(NC1CCN(C(=S)NCc2ccco2)CC1)c1ccc(F)cc1 | -14.3% | –
CC(=O)c1ccc(N2CCN(C(=O)C3CCN(S(=O)(=O)c4ccc5c(c4)CC(C)N5C(=O)C4CC4)CC3)CC2)cc1 (configuration not stated) | – | 11.6 µM (active)
O=C(Cc1ccc(NC(=O)C2CCCN(C(=O)C3CCCCC3)C2)cc1)Nc1cccc(C(=O)N2CCCCC2)c1 (configuration not stated) | -13% | –
CCC1CCc2c(sc(NC(C)=O)c2C#N)C1 (configuration not stated) | -9.69% | –
COC(=O)c1ccc(NC(=O)c2cc3c(CO)cnc(C)c3oc2=Nc2cccc(C(N)=O)c2)cc1 | 1.92% | –
CCN(CC)S(=O)(=O)c1ccc(N2CC(C(=O)NCc3cccnc3)CC2=O)cc1 (configuration not stated) | -1.05% | –
CCc1ccccc1NC(=O)c1cnn(-c2ccc(F)cc2)c1C1CCNCC1 | 3.96% | –
Cc1ccsc1CN(C(=O)c1oc2ccc(Br)cc2c1C)C1CCS(=O)(=O)C1 (configuration not stated) | – | 9.2 µM (active)
CSc1ncnc2c1ncn2CCCNCC(C)c1ccccc1 (configuration not stated) | 1.45% | –
CCc1ccccc1OCC(=O)Nc1ccc2c(c1)OCCO2 | -8.05% | –
CC(C)CNC(=O)C(=O)NCc1ccccc1 | -5.58% | –
O=C(Nc1cccc(F)c1)N1CCC2(CC1)CCN(S(=O)(=O)c1ccccc1)CC2 | -27.3% | –
COc1cc(C)ccc1OCC(=O)OCC(=O)c1ccc[nH]1 | 11.1% | –
Cc1ccc(C(=O)Nc2cccc3ncccc23)cc1[N+](=O)[O-] | -22.8% | –
CCc1c(C)nc(N2CCN(Cc3ccccc3)CC2)[nH]c1=O | -24.7% | –
O=C(CCN1C(=O)[C@@H]2Cc3ccccc3CN2C1=O)NCCc1ccccc1 | -0.504% | –
CCOC(=O)c1ccc(NC(=O)Cn2c(=O)cc(C)c3c(C)nn(-c4cccc(F)c4)c32)cc1 | -0.48% | –
Nc1nc(SCC(=O)NNc2c(Cl)cc(Cl)cc2Cl)n[nH]1 | 13.5% | –
